TDP1 cell CPT = growth inhibition of DT40 Tdp1-/-;hTDP1 cells with camptothecin (screen for TDP1 inhibitors) | 420,000 compounds, 12% hits | chicken DT40 Tdp1-/-;hTDP1 cells + 20 nM CPT, ATP luminescence, 48 h | Potency, µM (top dose mostly 46.2 µM), inactives show top-dose activity change, negative = growth inhibition, most hits filed as inhibitors | AID 686979; note: potency is the fitted concentration of half-maximal effect; nearly all actives have a fitted effect of over 55% in size
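Chicken DT40 Tdp1-/- cells stably complemented with human TDP1 were seeded at 400 cells/well in medium containing 20 nM camptothecin, exposed to pin-transferred compounds, and grown at 37 °C for at least 48 hr. Viability was read as ATP luminescence.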
HT1080 IDH1KD tx = kills HT-1080 cells with IDH1 knockdown; 360,000 compounds, 2% hits; HT-1080 IDH1 knockdown viability, ATP luminescence, 48 h; Potency, µM (titrated, usually from 46.1 µM), for inactives: at the highest dose activity, negative = toxicity, hits mostly cytotoxic;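 note: potency is the fitted concentration of half-maximal effect; 0% = DMSO wells and -100% = cell-free medium wells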
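Assay cells: HT-1080 with IDH1 knockdown, 750 per well, RPMI/5% FBS. Exposure: 48 h at 37 °C following 2 h pre-incubation. Read: CellTiter-Glo luminescence; fitted concentration-response, curve class assigned.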
HT1080-NT tox = kills 2HG-producing HT-1080-NT fibrosarcoma cells; 360,000 compounds, 1.6% hits; Potency, µM (highest dose often 46.1 µM), inactives show top-dose activity, negative = less viability, hits mostly cytotoxic; HT-1080-NT fibrosarcoma viability, CellTiter-Glo ATP luminescence, 48 h;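 note: NT is the 2HG producing partner of a matched IDH1 knockdown line; potency is the fitted concentration of half-maximal effect; 0% = DMSO-treated cells and -100% = media-only wells without cells; nearly all actives have a fitted effect of over 55% in size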
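Viability of the 2HG-overproducing fibrosarcoma line after 48 hours of compound exposure at 37 degrees C was determined by luminescence with CellTiter-Glo, and concentration-effect curves were then fitted and categorized.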
IL-1B inflam inh = blocks inflammasome-driven IL-1 beta release; activity change, % at 57.5 µM; 360,000 compounds, 4.7% hits; THP-1 LPS/ATP IL-1B secretion, AlphaLISA, 16 h; active compounds read low; in the data active = activity change below about -50%; inconclusive = mostly about -30% to -49%
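THP-1 cells pretreated 1 hr with compounds (up to 57.5 uM final), then stimulated with LPS (250 ng/mL final) plus ATP (1.25 mM final); secreted IL-1B measured by AlphaLISA after 16 hr, decreased signal indicating inhibition.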
DT40 TDP1 no CPT = qHTS for Inhibitors of human tyrosyl-DNA phosphodiesterase 1 (TDP1): qHTS in cells in absence of CPT. DT40 Tdp1-/- hTDP1 cells, no CPT, ATP luminescence, 48 h. Potency, µM (titrated, usually from 46.2 µM), inactives show at the highest dose activity change, negative = growth inhibition, most hits filed as inhibitors. 420,000 compounds, 15% hits. AID 686978, 2013; note: potency is the fitted concentration of half-maximal effect; nearly all actives have a fitted effect of over 55% in size
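DT40 Tdp1-/-;hTDP1 cells, no CPT (DMSO vehicle only), 400 cells/well; compounds pin-transferred; ≥48 hr, 37 °C; CellTiter-Glo 30 min RT dark, luminescence read.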
Starred values were filed as active, the others as inactive; ? = inconclusive; . = not tested or not shown; [ ] = remark or other dose. Shown are actives, neighbours in structure and some others; about 19% of the full set was active somewhere. Unless noted, calls come from the whole dose curve; as a rule, active = well fitted curve in the direction sought with a large enough effect; inconclusive = small, poorly fitted or top-dose-only effect, or another doubt; inactive = no such curve, though single readings can be large; an effect the other way counts as inactive or inconclusive. Unless noted, % is set by controls: 0 for no effect and ±100 for the full control effect.

SMILES	TDP1 cell CPT	HT1080 IDH1KD tx	HT1080-NT tox	IL-1B inflam inh	DT40 TDP1 no CPT
CCCCCCN[C@H]1CCC2C3CC=C4C[C@@H](O)CC[C@]4(C)C3CC[C@@]21C (some centres not stated)	16µM*	?	-11%	-2	?
COc1ccc(Cn2c(NCC(C)C)nc3c2c(=O)n(C)c(=O)n3C)cc1	-10%	.	.	.	?
COc1ccc(Nc2ncnc3c2cnn3C)c(OC)c1	-5%	.	.	.	-11%
CCCCCc1cc(=O)oc2c(C(CCN(CC)CC)c3cc(OC)c(OC)c(OC)c3)c(OC)cc(OC)c12 (configuration not stated)	?	18µM*	?	?	18µM*
O=C(C1CC1)N1CCc2cc(Br)cc(S(=O)(=O)Nc3ccc(F)c(F)c3)c21	23µM*	.	.	.	23µM*
CC(C)(C)S(=O)N1Cc2ccc(CO)cc2[C@@H]1CCO (some centres not stated)	?	10%	1%	3	-4%
COC(=O)c1cc(NC(=O)c2oc(=O)c3ccccc3c2-c2ccccc2)cc(C(=O)OC)c1	9%	.	.	.	14%
O=C(Nc1cccc2ncccc12)c1ccc([N+](=O)[O-])o1	12µM*	15µM*	16µM*	-93*	16µM*
NC(=S)NN=C(c1ccc(Br)cc1)C1CC1	?	25%	19%	-76*	?
CNS(=O)(=O)c1cc2c3c(cccc3c1)C(=O)NC2=O	18µM*	-8%	-2%	-10	23µM*
COC(=O)C(Cc1ccc(OC(=O)c2ccccc2C)cc1)N1Cc2ccccc2C1=O (configuration not stated)	?	-6%	-5%	0	18µM*
COc1ccc(CNC(=O)CN(C2CCCCC2)S(C)(=O)=O)cc1	-16%	9%	1%	30	-25%
CCOC(=O)C1(C)CCCCN1C(=O)c1ccc(N(C)C)cc1 (configuration not stated)	-27%	10%	?	19	?
COCCNC(=S)N/N=C(\C)c1cc2ccccc2o1	?	15%	18%	12	18µM*
Cc1ccc(-c2cc(C(=O)NCCc3ccccc3)c3c(-c4ccc(C)cc4)[nH]nc3n2)cc1	?	.	.	.	9.2µM*
CC(C)C(OC(=O)CN1C(=O)c2ccccc2C1=O)C(=O)NC1CCCCC1 (configuration not stated)	1%	11%	3%	-5	-3%
COc1ccc([C@H]2CC(=O)C=C(c3ccc4[nH]ccc4c3)C2)cc1OC	?	-1%	-10%	-1	?
O=S(=O)(Nc1ccc(-c2ccc(N3CCCC3)nn2)cc1)c1ccc(OC(F)(F)F)cc1	15µM*	.	.	.	?
COc1ccc(-c2nc3ccccc3c(=O)n2CCOc2c(C)cccc2C)cc1	-14%	11%	11%	45	?
CC1CCCN(CCCNC(=O)c2nn(C)c3c2CS(=O)(=O)c2ccccc2-3)C1 (configuration not stated)	-2%	-1%	1%	-5	-3%
CC(CNC(=O)Cn1c(-c2cccs2)cc2ccccc21)c1ccccc1 (configuration not stated)	21µM*	.	.	.	?
O=C(NC1CCCc2ccccc21)C1CCN(S(=O)(=O)N2CCCCCC2)CC1 (configuration not stated)	13µM*	-6%	-7%	15	18µM*
Cc1ccc(/C=N/n2cc(-c3ccccc3)[nH]c2=S)s1	8.2µM*	1%	-6%	11	5.2µM*
C[C@H](CO)N1C[C@H](C)[C@H](CN(C)C(=O)Nc2ccc(F)cc2)OCc2ccccc2-c2c(n(C)c3ccccc23)C1=O	15µM*	-19%	-18%	26	13µM*
COc1ccc(C(C(=O)NC(C)(C)C)N(C(=O)CCC(=O)Nc2cc(C)on2)c2cccc(F)c2)cc1 (configuration not stated)	0%	-4%	-12%	-9	?

High-throughput results from PubChem BioAssay.
